# According to PubChem BioAssay (NCATS):
# Inconclusive results are not listed. A call without a number means that no potency is given here. Unmarked numbers belong to inactive results. The source made the active and inactive calls. Unless noted, calls come from the whole dose curve; as a rule, active = well fitted curve in the direction sought with a large enough effect; inconclusive = small, poorly fitted or top-dose-only effect, or another doubt; inactive = no such curve, though single readings can be large; an effect the other way counts as inactive or inconclusive.
# Columns and labels:
# [1] = molecular target: Calcium and integrin-binding protein 1 (Homo sapiens) (UniProt Q99828); test: Primary qHTS for Identification of Calcium Integrin Binding Protein 1 (CIB1) Competitor (AID 1508620);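 note: GST tagged CIB1 binding a fluorescein labelled alphaIIb integrin peptide tracer; top concentration of the series differs between compounds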
# Calcium and integrin-binding protein 1 (Homo sapiens), sequence (Q99828 whole entry, looked up): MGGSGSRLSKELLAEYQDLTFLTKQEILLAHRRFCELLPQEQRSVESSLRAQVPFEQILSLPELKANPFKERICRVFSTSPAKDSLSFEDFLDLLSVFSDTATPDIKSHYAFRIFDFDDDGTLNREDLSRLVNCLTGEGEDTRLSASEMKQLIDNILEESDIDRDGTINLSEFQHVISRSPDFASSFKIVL
# Outline: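 Fluorescence polarization competition: GST-tagged CIB1 (1 uM final) preincubated with compound 15 min at room temperature, then FITC-labelled alphaIIb peptide (100 nM final) added. After 15 min at room temperature, polarization read at Ex 480/Em 540.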
# [2] = Counterscreen qHTS for small molecule stabilizers of the endoplasmic reticulum resident proteome: GLuc-NoTag assay (AID 1508627);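 note: SH-SY5Y cells given compound then 100 nM thapsigargin to empty ER calcium; series mostly up to about 76 µM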
# Outline: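 SH-SY5Y cells stably expressing constitutively secreted GLuc without SERCaMP tag, exposed to compound for 19 hr, then to 100 nM thapsigargin for 4 hr at 37C. Medium luciferase was read by coelenterazine luminescence without lysis.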
# [3] = Confirmatory qHTS for small molecule stabilizers of the endoplasmic reticulum resident proteome: Secreted ER Calcium Modulated Protein (SERCaMP) assay (AID 1508628);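 note: SH-SY5Y cells given compound 16 h then thapsigargin 100 nM for 4 h; series mostly up to about 76 µM; nearly all actives have a fitted effect of over 40% in size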
# Outline: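 We seeded SH-SY5Y-GLuc-SERCaMP cells, added compounds (three concentrations in the primary run, eleven up to 76.6 uM in confirmation), incubated 16 h, depleted ER calcium with thapsigargin, and read luciferase 4 h later.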
# [4] = Cell Viability qHTS for small molecule stabilizers of the endoplasmic reticulum resident proteome (AID 1508629); conditions: cell viability counter-screen, 100 nM thapsigargin for final 4 h;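 note: compound exposure about 46 h in total before the viability read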; note: potency is the fitted concentration of half-maximal effect;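 for max response: human SH-SY5Y neuroblastoma cells carrying the GLuc-SERCaMP reporter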
# [5] = A High-Content qHTS Against Drug Library for the Identification of Small Molecules that Inhibit DYT1 Early Onset Primary Dystonia-Associated Cell Pathology (AID 1645839; calls by dose curve; note: potency is the fitted concentration of half-maximal effect)
# Outline: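 Flp-In T-REx 293 cells with tetracycline-inducible EGFP-delE hTOR1A (WT EGFP-hTOR1A as reference), 800 cells/well; compound added with tetracycline, 48 h at 37 C. Fixed, permeabilized cells imaged; %pathology (punctate TorsinA) primary, cell count counterscreen.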
# [6] = molecular target: Cytochrome P450 2D6 (Homo sapiens) (UniProt P10635); test: Cytochrome P450 family 2 subfamily D member 6 (CYP2D6) small molecule antagonists: luciferase biochemical (cell-free) qHTS assay (AID 1645840; active = well fitted curve in the direction sought with a large enough effect in the repeat runs; an effect the other way counts as inactive or inconclusive; note: nearly all actives have a fitted effect of over 55% in size; note: potency is the fitted concentration of half-maximal effect)
# Cytochrome P450 2D6 (Homo sapiens), sequence (P10635 whole entry, looked up): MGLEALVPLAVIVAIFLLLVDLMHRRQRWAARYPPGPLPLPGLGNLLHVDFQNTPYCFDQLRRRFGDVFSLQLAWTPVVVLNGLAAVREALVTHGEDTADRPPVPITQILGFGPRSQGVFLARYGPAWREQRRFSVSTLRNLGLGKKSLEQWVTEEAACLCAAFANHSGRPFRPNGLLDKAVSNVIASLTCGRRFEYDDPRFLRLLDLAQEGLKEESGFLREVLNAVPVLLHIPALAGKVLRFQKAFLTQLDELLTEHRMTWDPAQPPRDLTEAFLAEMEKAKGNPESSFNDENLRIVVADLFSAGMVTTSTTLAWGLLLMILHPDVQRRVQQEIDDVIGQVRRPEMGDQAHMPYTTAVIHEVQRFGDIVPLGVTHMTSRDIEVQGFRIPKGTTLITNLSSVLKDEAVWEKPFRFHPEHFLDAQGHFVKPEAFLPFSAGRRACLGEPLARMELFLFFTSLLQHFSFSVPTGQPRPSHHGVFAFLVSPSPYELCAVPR
# Outline: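 P450-Glo luminescent screen: recombinant CYP2D6 enzyme–proluciferin substrate mix preincubated with compound 10 min at room temperature, then NADPH regeneration added for 1 h at room temperature. Detection reagent added for 20 min; luciferin light read as relative luminescence units.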
# [7] = molecular target: Cytochrome P450 2C9 (Homo sapiens) (UniProt P11712); test: Cytochrome P450 family 2 subfamily C member 9 (CYP2C9) small molecule antagonists: luciferase biochemical (cell-free) qHTS assay (AID 1645842; active = well fitted curve in the direction sought with a large enough effect in the repeat runs; an effect the other way counts as inactive or inconclusive; note: nearly all actives have a fitted effect of over 55% in size; note: potency is the fitted concentration of half-maximal effect)
# Cytochrome P450 2C9 (Homo sapiens), sequence (P11712 whole entry, looked up): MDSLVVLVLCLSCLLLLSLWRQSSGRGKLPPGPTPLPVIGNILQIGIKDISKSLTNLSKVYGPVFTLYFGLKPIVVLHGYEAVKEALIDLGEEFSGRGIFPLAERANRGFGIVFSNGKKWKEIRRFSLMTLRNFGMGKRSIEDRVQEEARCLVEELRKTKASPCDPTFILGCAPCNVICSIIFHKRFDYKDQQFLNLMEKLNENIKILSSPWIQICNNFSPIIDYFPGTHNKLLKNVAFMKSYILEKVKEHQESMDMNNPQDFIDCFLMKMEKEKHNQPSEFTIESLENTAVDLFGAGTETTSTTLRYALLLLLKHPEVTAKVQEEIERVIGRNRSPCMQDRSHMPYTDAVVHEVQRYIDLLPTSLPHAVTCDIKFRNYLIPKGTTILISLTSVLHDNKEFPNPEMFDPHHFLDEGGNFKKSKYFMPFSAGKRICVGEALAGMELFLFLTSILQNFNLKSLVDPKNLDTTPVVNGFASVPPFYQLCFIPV
# Outline: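 Luminescence, after 20 min with luciferin detection reagent, reflected CYP2C9 turnover during a 1 h NADPH-driven reaction at 37C. Enzyme-substrate mix contained 0.4% bovine serum albumin and was preincubated with compound 10 min at room temperature.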
# [8] = molecular target: Calcium and integrin-binding protein 1 (Homo sapiens) (UniProt Q99828); test: Validation qHTS for Identification of Calcium Integrin Binding protein 1 (CIB1) Competitor (AID 1508618)
# Outline: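 CIB1-GST (1 uM final) incubated 15 min at room temperature with compounds (up to 114 uM), then FITC-labelled alphaIIb peptide (100 nM) added. FP read (Ex 480/Em 540) after 15 min, pH 7.4 buffer containing 5 mM CaCl2.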
# [9] = Primary qHTS for small molecule stabilizers of the endoplasmic reticulum resident proteome: Secreted ER Calcium Modulated Protein (SERCaMP) assay (AID 1508630); note: potency is the fitted concentration of half-maximal effect
# Outline: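 GLuc-SERCaMP-expressing SH-SY5Y cells, pretreated 16 h with compound, are challenged with thapsigargin to empty ER calcium stores; after 4 h, coelenterazine is added directly to the medium and luminescence is imaged.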
# [10] = molecular target: Cytochrome P450 3A4 (Homo sapiens) (UniProt P08684); test: Cytochrome P450 family 3 subfamily A member 4 (CYP3A4) small molecule antagonists: luciferase qHTS assay (AID 1645841; active = well fitted curve in the direction sought with a large enough effect in the repeat runs; an effect the other way counts as inactive or inconclusive; note: nearly all actives have a fitted effect of over 45% in size)
# Cytochrome P450 3A4 (Homo sapiens), sequence (P08684 whole entry, looked up): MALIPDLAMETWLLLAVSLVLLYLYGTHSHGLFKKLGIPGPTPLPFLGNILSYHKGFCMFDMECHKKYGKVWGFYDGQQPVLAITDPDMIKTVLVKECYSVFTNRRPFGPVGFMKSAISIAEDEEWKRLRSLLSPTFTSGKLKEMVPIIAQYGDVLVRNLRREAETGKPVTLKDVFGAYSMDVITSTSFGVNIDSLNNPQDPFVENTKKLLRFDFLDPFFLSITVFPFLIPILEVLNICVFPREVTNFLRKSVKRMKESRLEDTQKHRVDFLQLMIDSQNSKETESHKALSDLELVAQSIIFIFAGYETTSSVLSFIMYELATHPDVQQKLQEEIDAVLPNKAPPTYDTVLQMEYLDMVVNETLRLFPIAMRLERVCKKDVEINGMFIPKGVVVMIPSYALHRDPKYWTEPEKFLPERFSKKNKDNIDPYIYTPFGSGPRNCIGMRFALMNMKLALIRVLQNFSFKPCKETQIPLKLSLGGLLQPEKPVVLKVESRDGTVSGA
# Outline: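 P450-Glo CYP3A4 enzyme with proluciferin substrate preincubated 10 min with compound at room temperature, then NADPH regeneration 1 h. Luciferin detection reagent added for 20 min; luminescence recorded. Ketoconazole positive control.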
smiles,measurement,setting,value
CCCCCCCCCCCCCCCCCC(=O)OCC(O)CO (centres undefined),Potency,[1],inactive
same,outcome,[2],inactive
same,Potency,[3],inactive
same,max response,[4],15.4%
same,Potency,[5],inactive
same,Potency,[6],inactive
same,Potency,[7],inactive
CC(C)COC(=O)OCN1C(=O)CN(CCN2CC(=O)N(COC(=O)OCC(C)C)C(=O)C2)CC1=O,outcome,[8],inactive
same,Potency,[9],inactive
CCC(NC(C)C)C(O)c1ccc(O)c(O)c1 (centres undefined),outcome,[8],inactive
same,Potency,[9],inactive
same,Potency,[7],15.1 µM (active)
CN1[C@@H]2CC[C@H]1CC(OC(=O)c1c[nH]c3ccccc13)C2 (some centres undefined),Potency,[1],inactive
same,outcome,[2],inactive
same,Potency,[3],inactive
same,Potency,[9],35.5 µM (active)
same,Potency,[5],inactive
same,Potency,[6],12.3 µM (active)
same,Potency,[7],inactive
N[C@@H](Cc1cnc[nH]1)C(=O)O,outcome,[8],inactive
same,Potency,[9],inactive
Oc1ccc(O)cc1,outcome,[8],inactive
same,Potency,[1],inactive
same,outcome,[2],inactive
same,max response,[4],-23.4%
same,Potency,[7],inactive
O=C(O)c1cc2cc(Cc3cccnc3)ccc2o1,outcome,[8],inactive
same,Potency,[9],inactive
N[C@H](CO)C(=O)O,outcome,[8],inactive
same,Potency,[7],inactive
CC(=O)c1ccc2c(c1)N(CCCN1CCC(CCO)CC1)c1ccccc1S2,Potency,[1],inactive
same,outcome,[2],inactive
CNCCC=C1c2ccccc2CCc2ccccc21,outcome,[8],inactive
same,Potency,[6],4.77 µM (active)
same,Potency,[7],inactive
CN1CCN(CCCN2c3ccccc3Sc3ccc(S(=O)(=O)N(C)C)cc32)CC1,Potency,[1],inactive
same,max response,[4],-9.17%
C[C@@H]1CN(CCCn2c3ccccc3c3ccccc32)C[C@H](C)N1,Potency,[1],inactive
same,Potency,[3],inactive
same,Potency,[4],31.6 µM (active)
same,Potency,[7],inactive
CN(C)C(=S)SC(=S)N(C)C,Potency,[1],inactive
same,outcome,[2],inactive
same,Potency,[3],inactive
same,Potency,[5],inactive
COc1cc2c(cc1O)CC[C@@H]1[C@@H]2CC[C@]2(C)[C@@H](O)CC[C@@H]12,outcome,[8],inactive
C[C@@H](CN(C)C)CN1c2ccccc2Sc2ccccc21,Potency,[1],inactive
Nc1nc2ncc(CNc3ccc(C(=O)N[C@@H](CCC(=O)O)C(=O)O)cc3)nc2c(=O)[nH]1,Potency,[1],inactive
same,outcome,[2],inactive
same,Potency,[3],inactive
same,max response,[4],22.5%
same,Potency,[5],inactive
same,Potency,[6],inactive
same,Potency,[7],inactive
CC(C)C[C@H]1C(=O)N2CCC[C@H]2[C@]2(O)O[C@](NC(=O)[C@@H]3C=C4c5cccc6[nH]c(Br)c(c56)C[C@H]4N(C)C3)(C(C)C)C(=O)N12,outcome,[8],inactive
same,Potency,[6],inactive
same,Potency,[7],3.38 µM (active)
CCCn1c(=O)[nH]c(=O)c2[nH]cnc21,outcome,[8],inactive
same,Potency,[9],inactive
C1CCc2nnnn2CC1,outcome,[8],inactive
same,Potency,[9],inactive
CC/C(=C(/CC)c1ccc(O)cc1)c1ccc(O)cc1,Potency,[1],inactive
CN1C2CCC1CC(OC(=O)c1c[nH]c3ccccc13)C2 (centres undefined),outcome,[8],inactive
same,outcome,[2],inactive
CC(=O)O[C@H]1C[C@@H]2CC[C@@H]3[C@H](CC[C@@]4(C)[C@H]3C[C@H]([N+]3(C)CCCCC3)[C@@H]4OC(C)=O)[C@@]2(C)C[C@@H]1[N+]1(C)CCCCC1,outcome,[8],inactive
same,Potency,[9],inactive
O=C1OC(c2ccc(O)cc2)(c2ccc(O)cc2)c2ccccc21,Potency,[1],inactive
CCN1CCN(c2cc3c(cc2F)c(=O)c(C(=O)O)cn3C2CC2)CC1,Potency,[1],inactive
same,outcome,[2],inactive
same,Potency,[3],inactive
same,max response,[4],21.1%
same,Potency,[9],1.12 µM (active)
same,Potency,[5],inactive
same,Potency,[6],inactive
same,Potency,[7],inactive
CNCCC(Oc1ccccc1C)c1ccccc1 (centres undefined),outcome,[8],inactive
same,Potency,[9],inactive
CCCC1O[C@@H]2C[C@H]3[C@@H]4CCC5=CC(=O)C=C[C@]5(C)[C@H]4[C@@H](O)C[C@]3(C)[C@]2(C(=O)CO)O1 (some centres undefined),outcome,[8],inactive
same,Potency,[9],inactive
same,Potency,[7],15.1 µM (active)
CC(CCc1ccccc1)NCC(O)c1ccc(O)c(C(N)=O)c1 (centres undefined),outcome,[8],inactive
same,Potency,[1],inactive
CC(C)N=C(N)/N=C(\N)Nc1ccc(Cl)cc1,Potency,[1],inactive
same,outcome,[2],inactive
same,Potency,[6],3.09 µM (active)
same,Potency,[7],inactive
O=C1CCC(c2ccc(-n3ccnc3)cc2)=NN1,outcome,[8],inactive
same,Potency,[9],inactive
CC(=O)Oc1ccc(C(=C2CCCCC2)c2ccc(OC(C)=O)cc2)cc1,Potency,[1],inactive
same,Potency,[3],inactive
same,Potency,[6],15.5 µM (active)
same,Potency,[7],9.77 µM (active)
CC1(C)CCC(NC(=O)[C@@H](N)CCC(=O)O)CC1,outcome,[8],inactive
same,Potency,[9],inactive
CC[C@H](C)C(=O)O[C@H]1CCC=C2C=C[C@H](C)[C@H](CC[C@@H]3C[C@@H](O)CC(=O)O3)[C@H]21,outcome,[8],inactive
C[C@@H]1C(=O)NC2=Nc3cccc(Cl)c3CN21,outcome,[8],inactive
c1ccc(-c2ccc(C(c3ccccc3)n3ccnc3)cc2)cc1 (centres undefined),Potency,[1],inactive
same,Potency,[3],inactive
same,Potency,[6],0.246 µM (active)
same,Potency,[7],0.0245 µM (active)
C[N+]1(CCCCC[N+]2(C)CCCC2)CCCC1,outcome,[8],inactive
same,Potency,[9],inactive
same,Potency,[6],inactive
Nc1cc(Cl)c(NC2=NCCN2)c(Cl)c1,outcome,[8],inactive
same,Potency,[9],inactive
Nc1ccn([C@@H]2O[C@H](CO)[C@@H](O)C2(F)F)c(=O)n1,outcome,[10],inactive
Cc1c(C)n(Cc2ccccc2)c2ccc(C(=O)OCCN(C)C)cc12,Potency,[1],inactive
same,Potency,[9],inactive
same,Potency,[5],11.2 µM (active)
same,Potency,[6],13.8 µM (active)
same,Potency,[7],12.3 µM (active)
Cc1ccccc1C(=O)Nc1ccc(C(=O)N2CCCC(N(C)C)c3ccccc32)cc1 (centres undefined),Potency,[1],inactive
same,Potency,[9],inactive
same,Potency,[6],inactive
same,Potency,[7],inactive
CN(C/C=C/c1ccccc1)Cc1cccc2ccccc12,Potency,[1],inactive
same,Potency,[9],inactive
same,Potency,[5],inactive
same,outcome,[10],inactive
